Assay outcomes: PubChem, several laboratories
NALP1 yeast inh: NALP1 inflammasome inhibitors in reconstituted yeast, colorimetric, S. cerevisiae, triplicate retest | S. cerevisiae NALP1/ASC/caspase-1 growth, X-gal OD620, 72 h | inhibition, % at 10 µM | actives 0.61% (n = 280,000) | AID 2071, 2009; in the data active = inhibition mostly above about 24%, no sharp cut-off; inactive = mostly below about 32%
tim10-1 inh: growth inhibitors of tim10-1 mutant yeast, primary screen, luminescence, uHTS. S. cerevisiae tim10-1 ts strain growth, BacTiter-Glo, 24 h. inhibition, % at 20 µM. actives 2.2% (n = 330,000);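 active = inhibition of at least 40%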;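 note: mutant grown at 25 °C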
tim23-1 inh: growth inhibitors of tim23-1 mutant yeast, primary screen, luminescence, uHTS | S. cerevisiae tim23-1 growth, BacTiter-Glo luminescence, 24 h | actives 1.3% (n = 330,000) | inhibition, % at 20 µM;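 active = growth inhibition of the mutant yeast at or above 50%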;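 note: temperature-sensitive mutant grown at 25 °C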
NLRP3 yeast inh: NALP3 inflammasome inhibitors in reconstituted yeast, primary screen, luminescence, uHTS. Yeast reconstituted NLRP3/ASC/caspase-1, beta-gal luminescence, 24 h. inhibition, % at 10 µM. actives 0.39% (n = 330,000);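 active = inhibition of 50% or more; inactive = inhibition below 50%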
TIM10 inh: growth inhibitors of isogenic TIM10 control yeast, primary screen, counter-screen for tim10-1 yeast inhibitor project, luminescence, uHTS. S. cerevisiae TIM10 strain growth, BacTiter-Glo luminescence, 24 h. inhibition, % at 10 µM. actives 1.4% (n = 330,000). AID 463195, 2010;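 active = inhibition of 40% or more at the single tested concentration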;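 note: wild-type TIM10 isogenic control strain grown at permissive 25 °C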
V-ATPase pH: regulators of yeast V-ATPase proton pumping, primary screen, pHLuorin cytosolic pH fluorescence; response, % at 10 µM; actives 0.37% (n = 350,000); S. cerevisiae; AID 504577, 2011; in the data active = response mostly above about 7.3%, no sharp cut-off; inactive = mostly below about 5.4%; note: actives read high
Of the large screens only hits and unclear results are named; the others gave an inactive call. A selection: hits, their analogues and other compounds. The true share with any hit is near 4.2%.

CC(C)CN(C(=O)c1ccc(S(=O)(=O)N2CCCC2)cc1)C1CCS(=O)(=O)C1 (stereo unspecified)	none (no result: NALP1 yeast inh)
Cc1cc(C)cc(NC(=S)N2CCC(NC(=O)C3CC3)CC2)c1	V-ATPase pH 15
c1ccc(-c2csc3ncnc(NCc4ccccn4)c23)cc1	V-ATPase pH 22.2
CCOC(=O)Cc1csc(NC(=O)c2csc3c2CCCC3)n1	none
Cc1cc(C(=O)CCC(=O)N2CCN(c3ccccc3F)CC2)c(C)s1	none
O=S(=O)(NCC(c1ccco1)N1CCN(c2ccc(F)cc2)CC1)c1ccc2c(c1)OCCO2 (stereo unspecified)	none
Clc1ccccc1-c1nnc2sc(-c3ccc4c(c3)OCO4)nn12	V-ATPase pH 16
O=C1/C(=C\c2cc(Cl)c(O)c(Cl)c2)SC(=S)N1Cc1ccccc1	V-ATPase pH 97 (no result: tim10-1 inh, tim23-1 inh, NLRP3 yeast inh, TIM10 inh)
COc1ccc(-c2nnn(CC(=O)NC3CCCc4ccccc43)n2)cc1OC (stereo unspecified)	NALP1 yeast inh 42.2
OCC1(Cc2ccccc2)CCN(Cc2cnc(-c3cccc4ccccc34)nc2)CC1	none
CCOc1ccc(-c2cc(NC(=O)Cn3ncc4c3-c3ccccc3OC4)on2)cc1OCC	NALP1 yeast inh 44
C(C#CCCCCCCCCC[n+]1ccccc1)#CCCCCCCCCC[n+]1ccccc1	NALP1 yeast inh 82 (no result: tim10-1 inh, tim23-1 inh, NLRP3 yeast inh, TIM10 inh)
CC(C)Sc1nnc(NC(=O)CCc2ccccc2)s1	none
Cc1oc(-c2ccccc2Cl)nc1CN(Cc1ccccn1)C[C@@H]1CCC(=O)N1	none
S=c1sc2c(N3CCOCC3)ncnc2n1-c1ccccc1	NALP1 yeast inh 39.2
Clc1ccc(-c2nnn(Cc3nc4ccccc4s3)n2)cc1	none
CC(=O)c1c(C)[nH]c(C(=O)OCC(=O)Nc2cc(C(F)(F)F)ccc2N2CCOCC2)c1C	none
CCC(=O)Nc1cccc(NC(=O)c2ccccc2Cl)c1	none
CCCCOC(=O)Nc1nnc(CC)s1	NALP1 yeast inh 42.7
COc1ccc(-c2nn(-c3ccccc3C)cc2CNC(C)c2cn(C)nc2C)cc1F (stereo unspecified)	none
COc1ccc(C(=O)c2c(NC(C)=O)sc3c2CCN(C(=O)OC(C)(C)C)C3)cc1	NALP1 yeast inh 44.1
CCN(Cc1ccccc1)C(=O)c1cc2c(=O)oc3ccc(C)cc3c2s1	NALP1 yeast inh 42.3
COc1ccccc1CN1C[C@@H]2C[C@@H](C3=Cc4cc(Cl)ccc4OC3)N3CCC[C@@]23C1=O	NALP1 yeast inh 25.8
Cn1c(SCC(N)=O)nnc1-c1ccc(S(=O)(=O)N2CCCC2)cc1	none
CC(=O)n1c2ccccc2c2nc3ccccc3nc21	NALP1 yeast inh 30.4
Cc1ccc2nc(N(CCCN(C)C)C(=O)c3ccc4c(c3)CCCC4)sc2c1	NALP1 yeast inh 51.6
CCc1nc(Nc2ccncc2)c2oc3ccccc3c2n1	none
O=C(Nc1nccs1)c1ccc(-c2ccc([N+](=O)[O-])cc2)o1	NALP1 yeast inh 32.1 (no result: tim10-1 inh, tim23-1 inh, NLRP3 yeast inh, TIM10 inh)
CCCCn1c(N)c(N(CC(C)C)C(=O)c2oc3ccc(OCC)cc3c2C)c(=O)[nH]c1=O	NALP1 yeast inh 36.3
O=C(COCc1cc(-c2ccc3c(c2)OCO3)on1)N1CCN(c2ccc(F)cc2)CC1	none
COc1ccc(S(=O)(=O)NCCOc2ccccc2)cc1C	NALP1 yeast inh 50.1
COc1cc(/C=N/N(c2ccccc2)c2ccccc2)ccc1O	none
CCOc1ccc(N2C(=O)CN=C2Nc2ccccc2Cl)cc1	none
COC(=O)c1ccc(NC(=O)C2CCN(S(C)(=O)=O)CC2)cc1	none
CC1CCCN(C(C(=O)Nc2ccc3c(c2)OCO3)c2ccccc2)C1 (stereo unspecified)	V-ATPase pH 13.5
CC(C)CNC(=O)COC(=O)CCC(=O)c1ccc(F)cc1	none
O=c1c2ccccc2cnn1Cc1n[nH]c(=S)n1C1CC2CCC1C2 (stereo unspecified)	none (no result: NALP1 yeast inh)
CC(C)[C@H](NC(=O)c1ccccc1F)C(=O)OCC(=O)NC1CC1	V-ATPase pH 19.5 (no result: NALP1 yeast inh)
CC(=O)c1cccc(NC(=O)c2csc3c2CCCCC3)c1	none
COc1ccc(Cc2nnc(N)s2)cc1OC	none
O=C(NCC12CC3CC(CC(C3)C1)C2)c1nn2cccnc2c1Cl	V-ATPase pH 29
CCOC(=O)N1CCN(C(=O)CN(C2CCCCC2)S(=O)(=O)c2ccc(F)cc2)CC1	NALP1 yeast inh 38.1
Cc1ccccc1N1C(=O)CC(c2c[nH]c3ccccc23)C1=O (stereo unspecified)	NALP1 yeast inh 23
O=c1[nH]c2cc3c(cc2cc1C(c1nnnn1Cc1ccccc1)N1CCN2CCCC2C1)OCCO3 (stereo unspecified)	NALP1 yeast inh 29.3
Cn1c(-c2ccc(C=O)s2)nc2c3ccccc3c3ccccc3c21	NALP1 yeast inh 32.0
CCOC(=O)c1cn(CC(=O)Nc2ccc(C)cc2)nn1	none
C=CCNC(=O)c1cc2sccc2n1C	none (no result: NALP1 yeast inh)
CCOc1ccc(-n2c(C)nc3cc(C(=O)NCCCN4CCOCC4)ccc32)cc1	NALP1 yeast inh 26
Cc1ccc(S(=O)(=O)Cc2ccc(C(=O)NCc3ccc4c(c3)OCO4)o2)cc1	none (no result: NALP1 yeast inh)
O=C(NC1CCN(Cc2ccccc2)C1)c1cc(COc2ccc(F)cc2F)on1 (stereo unspecified)	NALP1 yeast inh 28
CCC(C)N(C(=O)COC(=O)Cc1n[nH]c(=O)c2ccccc12)C1CCS(=O)(=O)C1 (stereo unspecified)	NALP1 yeast inh 26
COc1ccc(S(=O)(=O)N2CCC(C(=O)NCCC(=O)NC3CC3)CC2)cc1	NALP1 yeast inh 34.0
COc1ccc(-c2noc(CSc3nc(-c4ccccc4)cc(=O)[nH]3)n2)cc1	NALP1 yeast inh 39.7
CCCc1cc(=O)n2[nH]c(-c3ccco3)nc2n1	V-ATPase pH 16
CCC(=O)Nc1cccc(NC(=O)c2ccc(C)cc2Cl)c1	V-ATPase pH 16
CN(C)c1ccc(/C=N/n2c(COc3ccccc3)n[nH]c2=S)cc1	none
CCN(CC)c1ccc(NC(=O)COC(=O)c2cccs2)cc1	NALP1 yeast inh 36
C=CCNC(=O)NC(=O)CSc1nc2cc([N+](=O)[O-])ccc2n1-c1cccc(C(F)(F)F)c1	none
CCOC(=O)NC(c1cccc(Cl)c1)C1CCCCCC1=O (stereo unspecified)	NALP1 yeast inh 43
CN1C(=O)NC(c2cccc(O)c2)C(C(=O)c2cccs2)C1(O)C(F)(F)F (stereo unspecified)	none
COc1ccc(S(=O)(=O)N2CCN(c3cnccn3)CC2)cc1OC	V-ATPase pH 16 (no result: NALP1 yeast inh)
N/C(Cc1cccc2ccccc12)=N\OC(=O)c1ccc(Br)o1	none (no result: tim10-1 inh, tim23-1 inh, NLRP3 yeast inh, TIM10 inh, V-ATPase pH)
CC(=O)c1c(N2CCCC2)nc(=S)n(-c2ccccc2)c1C	NALP1 yeast inh 37.5
O=C(CNC1CCCC1)Nc1cc(Cl)ccc1[N+](=O)[O-]	NALP1 yeast inh 44.8
CC(=O)c1sc(NC(=O)CS(=O)(=O)c2ccccc2)nc1-c1ccccc1	V-ATPase pH 18.4 (no result: NALP1 yeast inh)
